This note sets out measurements from PMC4336329 (PLoS ONE, 2015).

Molecules are shown by their SMILES. Screen size: about 310,000 compounds; about 14,000 (4.5%) showed an effect of 50% or more. The effect is printed as a negative number. This excerpt belongs to a sample that is enriched for strong results.
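Also: peak tail current of the secondary pulse compared with the same well before compound.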

For this test, the target named is human ether-à-go-go-related gene (hERG) potassium channel (human, UniProt Q12809). Briefly: primary screen, population patch clamp on CHO cells stably expressing hERG; higher = less effect of the substance.
Chain of human ether-à-go-go-related gene (hERG) potassium channel (Q12809 whole entry, looked up): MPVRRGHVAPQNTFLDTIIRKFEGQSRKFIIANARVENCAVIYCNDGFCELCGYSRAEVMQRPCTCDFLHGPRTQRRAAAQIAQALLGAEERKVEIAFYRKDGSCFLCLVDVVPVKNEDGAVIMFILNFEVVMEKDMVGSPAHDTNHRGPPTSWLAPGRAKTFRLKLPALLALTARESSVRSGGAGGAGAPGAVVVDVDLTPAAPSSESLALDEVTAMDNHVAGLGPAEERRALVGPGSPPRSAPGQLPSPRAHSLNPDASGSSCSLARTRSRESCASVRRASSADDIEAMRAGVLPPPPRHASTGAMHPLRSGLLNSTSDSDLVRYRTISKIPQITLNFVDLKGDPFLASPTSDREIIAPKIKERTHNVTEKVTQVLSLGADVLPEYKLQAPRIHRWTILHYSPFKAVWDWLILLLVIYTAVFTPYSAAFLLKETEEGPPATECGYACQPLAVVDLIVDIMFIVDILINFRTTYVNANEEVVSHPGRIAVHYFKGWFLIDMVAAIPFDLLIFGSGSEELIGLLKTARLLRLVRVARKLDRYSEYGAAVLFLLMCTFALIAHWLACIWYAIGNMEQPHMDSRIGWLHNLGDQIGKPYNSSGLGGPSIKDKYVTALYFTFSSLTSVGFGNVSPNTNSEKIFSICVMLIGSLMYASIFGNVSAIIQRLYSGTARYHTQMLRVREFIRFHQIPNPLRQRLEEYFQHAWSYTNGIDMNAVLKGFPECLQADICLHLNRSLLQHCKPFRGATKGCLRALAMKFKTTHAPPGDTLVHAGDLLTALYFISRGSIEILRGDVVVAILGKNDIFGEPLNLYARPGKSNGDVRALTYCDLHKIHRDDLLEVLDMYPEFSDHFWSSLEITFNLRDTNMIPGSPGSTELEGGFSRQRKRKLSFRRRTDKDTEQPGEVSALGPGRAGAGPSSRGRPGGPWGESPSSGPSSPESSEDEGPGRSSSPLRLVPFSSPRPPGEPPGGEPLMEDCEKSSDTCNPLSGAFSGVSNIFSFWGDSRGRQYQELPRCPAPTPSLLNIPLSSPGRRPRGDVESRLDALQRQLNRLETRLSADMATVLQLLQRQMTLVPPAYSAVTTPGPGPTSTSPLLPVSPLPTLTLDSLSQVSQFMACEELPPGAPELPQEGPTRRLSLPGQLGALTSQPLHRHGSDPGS
Consider `Cn1c(SCC(=O)c2ccccc2)nnc1-c1cnccn1`, for which the “hERG current change (%, negative = inhibition) at 10uM” value is given as 6.47%.
`COC(=O)C(CCSC)NC(=O)c1cccc([N+](=O)[O-])c1` (stereo not shown): the “hERG current change (%, negative = inhibition) at 10uM” value is -12.1%.
With `CCc1ccc(Nc2ccc(C(N)=O)cc2[N+](=O)[O-])cc1`, the “hERG current change (%, negative = inhibition) at 10uM” value is 8.56%.
As for `COc1ccc(C(=O)C2CCN(C(=O)c3ccco3)CC2)cc1`, the “hERG current change (%, negative = inhibition) at 10uM” value was -13.4%.
With `COc1ccc(CNC(=O)CN(Cc2ccccc2)S(=O)(=O)c2ccc(Cl)cc2)cc1`, the “hERG current change (%, negative = inhibition) at 10uM” value is listed as -61.7%.
The value for `O=C(NCC1CCCO1)c1ccc(Cn2c(=S)[nH]c3ccccc3c2=O)cc1` (stereo not shown) was 18.2%; that for `CCOC(=O)C(C(=O)Nc1ccc(C)cc1)C1CCCCC1` (stereo not shown) was 0.407%; that for `Cc1ccc(-c2c(C(=O)NCc3ccc(F)cc3)oc(=O)c3ccccc23)cc1` was -13%.
As for `CNc1nc(-c2ccc(OC)cc2)c(-c2ccc(OC)cc2)s1`, the “hERG current change (%, negative = inhibition) at 10uM” value is -12.7%.
The result for `CC1(C)Cc2sc3c(=O)[nH]c(=S)[nH]c3c2CO1` reads 16.6%.
The result for `CC(=O)Cn1nnc(-c2ccc(C(F)(F)F)cc2)n1` reads 6.1%.
`CSc1ccc(CN(C)C(=O)c2cc3ccccc3o2)cc1`: the “hERG current change (%, negative = inhibition) at 10uM” value is listed as 21.2%.
As for `CCn1nc(C(=O)Nc2cccc(S(=O)(=O)N3CCCC3)c2)c2ccccc2c1=O`, the “hERG current change (%, negative = inhibition) at 10uM” value is recorded as -22.3%.
For `COc1ccc(NC(=O)CN(C)S(=O)(=O)c2ccc3c(c2)n(C)c(=O)c(=O)n3C)cc1`, the “hERG current change (%, negative = inhibition) at 10uM” value stood at 14%.
Regarding `Cc1ccc2cc3cc(C(=O)N4CC(C)CC(C)C4)oc3nc2c1` (stereo not shown), the “hERG current change (%, negative = inhibition) at 10uM” value is on record as 1.38%.
Take `CC(=O)Nc1ccc(S(=O)(=O)N2CCN=C2SCc2ccc(C)cc2)cc1`: the “hERG current change (%, negative = inhibition) at 10uM” value is on record as -12%.
Consider `Cc1cc(=O)oc2ccc(OC(=O)c3cccc(S(=O)(=O)N4CCOCC4)c3)cc12`, for which the “hERG current change (%, negative = inhibition) at 10uM” value was -70.5%.
On to `O=C(c1cc(-c2ccc(Cl)cc2Cl)on1)N1CCCC1`, for which the “hERG current change (%, negative = inhibition) at 10uM” value was -0.203%.
Consider `O=C(c1ccc(Cl)c(S(=O)(=O)N2CCOCC2)c1)N1CCN(c2ccccn2)CC1`, for which the “hERG current change (%, negative = inhibition) at 10uM” value was -44.2%.
In the case of `COc1ccc(OCC(Cn2cnc3ccccc32)OC(C)=O)cc1.Cl` (stereo not shown), the “hERG current change (%, negative = inhibition) at 10uM” value is -26%.
With `COCCNC(=O)CCC1CCN(Cc2ccc(-c3ccccc3)cc2)CC1`, the “hERG current change (%, negative = inhibition) at 10uM” value is -63.6%.
On to `Cc1nc2cc(F)ccc2n1C1CCN(S(=O)(=O)c2ccccc2)CC1`, for which the “hERG current change (%, negative = inhibition) at 10uM” value is reported as -48.6%.
For the compound `CC(NCc1ccco1)C(=O)N1CCc2ccccc2C1.Cl` (stereo not shown), the “hERG current change (%, negative = inhibition) at 10uM” value is 14%.
For the compound `C[C@@H]1CC[C@H]2[C@@H](C)C(=O)O[C@@H]3O[C@@]4(C)CC[C@@H]1[C@]32OO4`, the “hERG current change (%, negative = inhibition) at 10uM” value is reported as 0.204%.
As for `C(=C\c1ccccc1)/CN1CCN(Cc2nc(Cc3ccccc3)no2)CC1`, the “hERG current change (%, negative = inhibition) at 10uM” value is reported as -65.1%.
As for `COc1ccccc1C(=O)NCCC(=O)NCc1ccncc1`, the “hERG current change (%, negative = inhibition) at 10uM” value is recorded as -4.37%.
`O=c1[nH]c(=O)n(Cc2ccc(Oc3ccccc3)cc2)cc1Br`: the “hERG current change (%, negative = inhibition) at 10uM” value is on record as -1.61%.
For `O=C(c1ccc([N+](=O)[O-])cc1)N1CCN(C(=O)c2cccs2)CC1`, the “hERG current change (%, negative = inhibition) at 10uM” value is -70.3%.
The result for `CN(C)CCNC(=O)c1c(NC(=O)c2ccccc2)sc2c1CCCC2` reads -25.9%.
Take `COC(=O)c1ccc(CSc2nnc3c(n2)[nH]c2ccccc23)cc1`: the “hERG current change (%, negative = inhibition) at 10uM” value is -23.1%.
Take `Cc1cccc(N2CCN(C(=O)C3COc4ccccc4O3)CC2)c1C` (stereo not shown): the “hERG current change (%, negative = inhibition) at 10uM” value is recorded as -17.4%.
The result for `CC(=O)c1cn(C)c(=O)n(C)c1=O` reads 4.7%; that for `CN(C)S(=O)(=O)c1cccc(C(=O)Nc2cc(Cl)cc(Cl)c2)c1`, 4.25%; that for `O=C(OCC#CCSc1nnc(-c2ccncc2)o1)c1cccs1`, -53.2%.
In the case of `O=C(O)/C=C/c1cn(Cc2ccccc2)nc1-c1cccnc1`, the “hERG current change (%, negative = inhibition) at 10uM” value is recorded as 12%.
For the compound `CSc1cccc(NC(=S)N2CCC(N(C)C3CCCC3)CC2)c1`, the “hERG current change (%, negative = inhibition) at 10uM” value is listed as -29.2%.
The value for `COc1ccc(OCCn2ccnc2C)cc1.O=C(O)C(=O)O` was -0.197%; that for `COc1ccc(-n2nc(C(=O)NCC(=O)NCCCN3CCOCC3)c3ccccc3c2=O)cc1` was 3.4%.
`CSc1nc2ccc(NC(=O)C3CCCO3)cc2s1` (stereo not shown): the “hERG current change (%, negative = inhibition) at 10uM” value is listed as -0.62%.
In the case of `COc1ccc(S(=O)(=O)N2CCN(C(C)C(=O)Nc3ccc(C(C)C)cc3)CC2)cc1` (stereo not shown), the “hERG current change (%, negative = inhibition) at 10uM” value is on record as -20.6%.
In the case of `CC(=O)NC1=C(Nc2ccc(N(C)C)cc2)C(=O)c2ccccc2C1=O`, the “hERG current change (%, negative = inhibition) at 10uM” value worked out at -9.79%.
On to `Cc1ccc(CN2Cc3cccc4c3[C@@H](CC2=O)[C@H](O)[C@H](O)C4)cc1`, for which the “hERG current change (%, negative = inhibition) at 10uM” value is 19.6%.
`OC1CCN(C(=S)NCCc2ccccc2)CC1`: the “hERG current change (%, negative = inhibition) at 10uM” value worked out at -0.627%.
The value for `COc1ccc(CCNC(=O)c2c(O)c3ccccc3[nH]c2=O)cc1` was 15.4%; that for `COc1ccc(C2C(C#N)=C(N)Nc3onc(C(C)(C)C)c32)c(OC)c1` (stereo not shown) was 3.15%.
The value for `COc1ccccc1CN1C[C@@H]2C[C@@H](c3cccc(O)c3)N3CCC[C@@]23C1=O` was -33.6%.
